Source: PubChem BioAssay
HT1080 IDH1KD tx – HT-1080 IDH1 knockdown cell toxicity (counter line); HT-1080 IDH1 knockdown viability, ATP luminescence, 48 h; Potency, µM (top dose mostly 46.1 µM), most hits filed as cytotoxic; hit rate 2% among 360,000; AID 686971
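Luminescent ATP read-out (CellTiter-Glo, 10 min at room temperature) after 48 h compound exposure at 37 °C gave viability of IDH1-knockdown HT-1080 cells. Activity was normalised to DMSO and cell-free wells, then fitted as concentration-response curves.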
TDP1 cell CPT – DT40-hTDP1 cell growth loss with CPT. Potency, µM (highest dose often 46.2 µM), actives largely listed as inhibitors. hit rate 12% among 420,000. AID 686979. chicken DT40 Tdp1-/-;hTDP1 cells + 20 nM CPT, ATP luminescence, 48 h; note: nearly all actives have a fitted effect of over 55% in size
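Cell growth measured by CellTiter-Glo luminescence after a minimum 48 h, 37 C compound exposure with 20 nM CPT in Tdp1-knockout DT40 cells stably expressing hTDP1, seeded 400/well; qHTS titration format.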
KB-V1 cytotox – KB-V1 MDR subline cytotoxicity | KB-V1 MDR cells viability, CellTiter-Glo, 72 h | Potency, µM (top dose mostly 46.1 µM), usual class: cytotoxic | hit rate 3.4% among 400,000; note: nearly all actives have a fitted effect of over 60% in size
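Cells of the MDR subline KB-V1 are plated, dosed with compound at multiple concentrations, and incubated 72 h at 37 degrees C; CellTiter-Glo is then added and luminescence read after 10 min.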
HT1080NT lethal – kills 2HG-producing HT-1080-NT fibrosarcoma cells. HT-1080-NT fibrosarcoma viability, CellTiter-Glo ATP luminescence, 48 h. hit rate 1.6% among 360,000. AID 686970. Potency, µM (doses to about 46.1 µM), most hits filed as cytotoxic;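 note: NT is the 2HG producing partner of a matched IDH1 knockdown line; nearly all actives have a fitted effect of over 55% in size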
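Toxicity toward the 2HG-producing NT line was scored as %Activity, normalised to DMSO and no-cell wells, from CellTiter-Glo luminescence after 48 hours' treatment.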
DT40 TDP1 no CPT – qHTS for Inhibitors of human tyrosyl-DNA phosphodiesterase 1 (TDP1): qHTS in cells in absence of CPT; DT40 Tdp1-/- hTDP1 cells, no CPT, ATP luminescence, 48 h; Potency, µM (titrated, usually from 46.2 µM), usual class: inhibitors; hit rate 15% among 420,000; note: nearly all actives have a fitted effect of over 55% in size
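Stably hTDP1-transfected Tdp1-null chicken DT40 cells were treated with library compounds minus camptothecin and grown for at least 48 hr at 37 °C, after which cellular ATP was quantified by luminescence.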
KB-3-1 cytotox – KB-3-1 parental cell cytotoxicity; Potency, µM (titrated, usually from 46.1 µM), actives largely listed as cytotoxic; KB-3-1 viability, CellTiter-Glo ATP luminescence, 72 h; hit rate 1.4% among 400,000; note: nearly all actives have a fitted effect of over 60% in size
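Cells are dispensed, compounds pinned in, plates held at 37 °C for 72 h, then CellTiter-Glo is added and luminescence read after 10 minutes. Cell line: parental KB-3-1 in phenol-red-free DMEM, 10% FBS.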
Of the large screens only hits and unclear results are named; the others gave an inactive call; ! = not active in a repeat. A selection: hits, their analogues and other compounds. The true share with any hit is near 19%. Calls come from the whole dose curve; as a rule, active = well fitted curve in the direction sought with a large enough effect; inconclusive = small, poorly fitted or top-dose-only effect, or another doubt; inactive = no such curve, though single readings can be large; an effect the other way counts as inactive or inconclusive.

Cc1ccc(S(=O)(=O)N(C)C)cc1NC(=O)CCCNC(=O)c1ccc(Cl)cc1	none
COC(=O)c1sccc1S(=O)(=O)N(CC(=O)NCc1ccccc1)c1ccccc1	DT40 TDP1 no CPT inconclusive (no result: HT1080 IDH1KD tx, HT1080NT lethal)
C=CC[C@@H](CC(=O)NCCO)C(=O)N[C@@H](COC(=O)[C@@H](CC=C)CC(=O)OC(C)(C)C)Cc1ccccc1	TDP1 cell CPT inconclusive
CNC(=O)CSc1nnc(-c2ccccn2)n1Cc1ccco1	none
COc1ccc(Cl)cc1-c1nc(SCC(N)=O)n[nH]1	none
Cc1ccc(CNC(=O)CCCn2c(=O)c3ccccc3n(Cc3ccccc3Cl)c2=O)cc1	DT40 TDP1 no CPT inconclusive (no result: HT1080 IDH1KD tx, HT1080NT lethal)
COC(=O)[C@]12CCCCC=C1N(Cc1cccc3ccccc13)C(=O)[C@H](CC(=O)N1CCN(C(=O)C3CC3)CC1)C2	TDP1 cell CPT inconclusive, KB-V1 cytotox inconclusive, DT40 TDP1 no CPT 20.6µM
COCCn1c(N)c(C(=S)NC(=O)c2cccs2)c(=O)[nH]c1=O	TDP1 cell CPT 10µM, DT40 TDP1 no CPT inconclusive
CNc1nc(-c2ccccc2)cc(C)c1S(C)(=O)=O	none
CCC(CC)C(=O)N(C)c1c(C)nc2c(OCC3CCCCC3)cccn12	HT1080 IDH1KD tx inconclusive, TDP1 cell CPT inconclusive, HT1080NT lethal inconclusive, DT40 TDP1 no CPT 13µM
CCCSc1nnc2c(n1)OC(CC)N(C(C)=O)c1ccccc1-2 (configuration not stated)	none (no result: HT1080 IDH1KD tx, HT1080NT lethal)
O=C(COc1ccc2c(c1)OCO2)Nc1nncs1	none
COc1ccc([N+](=O)[O-])cc1CN1CCN(c2ncc(Cc3ccccc3)cn2)CC1	HT1080 IDH1KD tx inconclusive, TDP1 cell CPT 21µM, KB-V1 cytotox 7.3µM, HT1080NT lethal inconclusive, DT40 TDP1 no CPT 18µM, KB-3-1 cytotox inconclusive
COc1ccc(CCN(C)C(=O)COc2ccc(C(=O)c3ccccc3)cc2)cc1OC	TDP1 cell CPT inconclusive, DT40 TDP1 no CPT inconclusive
CCN(CC)CCCN=C1N[C@@H](c2cccc(C(F)(F)F)c2)C(C(=O)OC)=C(C)N1CC	HT1080 IDH1KD tx inconclusive, TDP1 cell CPT inconclusive, HT1080NT lethal inconclusive, KB-3-1 cytotox inconclusive
Cc1ccccc1C(=O)Oc1c(Sc2ccccc2)c(C)nn1C(C)(C)C	TDP1 cell CPT inconclusive, KB-V1 cytotox inconclusive, DT40 TDP1 no CPT 15µM (no result: HT1080 IDH1KD tx, HT1080NT lethal)
Cc1nc2ccccn2c(=O)c1NC(=O)c1ccc(F)c(F)c1	none (no result: HT1080 IDH1KD tx, KB-V1 cytotox, HT1080NT lethal, KB-3-1 cytotox)
Cc1cccc(N2CCN(C(=O)Cn3cnc4c3c(=O)n(C)c(=O)n4C)CC2)c1C	TDP1 cell CPT 23µM, DT40 TDP1 no CPT 18µM
CCOC(=O)c1c(C)[nH]c(C(=O)OC(C(=O)N(C)C)c2ccccc2)c1C (configuration not stated)	TDP1 cell CPT 10µM, DT40 TDP1 no CPT 10µM, KB-3-1 cytotox inconclusive (no result: HT1080 IDH1KD tx, HT1080NT lethal)
O=C(C[C@H]1C(=O)N(c2ccccc2)C[C@@H]1Cc1ccccc1)Nc1ccccc1	TDP1 cell CPT inconclusive, KB-V1 cytotox 9.2µM!, DT40 TDP1 no CPT inconclusive, KB-3-1 cytotox 23µM!
CCn1cc(CN2N=C(C)CC2c2ccccc2)c(C)n1 (configuration not stated)	none
CCS(=O)(=O)Nc1ccc(C2=NN(C(=O)c3ccco3)C(c3ccc(C)cc3)C2)cc1 (configuration not stated)	HT1080 IDH1KD tx inconclusive, TDP1 cell CPT inconclusive, HT1080NT lethal inconclusive, DT40 TDP1 no CPT 20µM
O=C(COC(=O)CCC(=O)c1ccc(F)cc1)Nc1cccc(S(=O)(=O)N2CCOCC2)c1	none
O=C(CSc1ccc(-c2ccccn2)nn1)Nc1cccc(F)c1	HT1080 IDH1KD tx inconclusive, TDP1 cell CPT inconclusive, KB-V1 cytotox inconclusive, DT40 TDP1 no CPT 18µM
c1ccc(CC[C@@H]2CC[C@@H](CCc3ccccc3)N2)cc1	TDP1 cell CPT 12µM, DT40 TDP1 no CPT 18µM
Cc1cccc(C)c1NC(=O)CN(Cc1ccccc1)Cc1ccccc1	HT1080 IDH1KD tx inconclusive, TDP1 cell CPT inconclusive, KB-V1 cytotox inconclusive, HT1080NT lethal inconclusive, DT40 TDP1 no CPT 20.6µM
O=C(Cn1cnc2ccccc2c1=O)NNC(=O)c1ccccc1	none
CC1CN(C(=O)c2cc(S(=O)(=O)N3CCCC3)ccc2Cl)CC(C)O1 (configuration not stated)	DT40 TDP1 no CPT inconclusive
O=C(NC(Cc1ccccc1)C(=O)NCCc1ccccn1)c1ccccc1 (configuration not stated)	KB-V1 cytotox inconclusive
COc1ccccc1CCN=C(N)NS(=O)(=O)c1ccc(F)cc1	TDP1 cell CPT inconclusive, KB-V1 cytotox inconclusive, DT40 TDP1 no CPT inconclusive
COc1ccc(N2C(=O)/C(=C/c3ccc([N+](=O)[O-])cc3)N=C2C)c(OC)c1	TDP1 cell CPT 3.7µM, DT40 TDP1 no CPT 2.1µM
COC(=O)[C@]12CCCCC=C1N(Cc1cccc3ccccc13)C(=O)[C@H](CC(=O)N1CCCC1)C2	HT1080 IDH1KD tx inconclusive, TDP1 cell CPT inconclusive, HT1080NT lethal inconclusive, DT40 TDP1 no CPT 20.6µM, KB-3-1 cytotox inconclusive
COc1ccc2nc3sc(C(=O)NCCCN4CCc5ccccc5C4)cc3cc2c1	TDP1 cell CPT inconclusive, KB-V1 cytotox 5.8µM, DT40 TDP1 no CPT 16.4µM
OCC1OC(c2ccc(O)cc2O)C(O)C1O (configuration not stated)	none
COc1cc(C(=O)N2CCN(c3ccccc3F)CC2)ccc1OCC(=O)N1CCOCC1	none
Cc1ccc(C(=O)Nc2nc(=O)n(C(=O)c3ccccc3C)s2)cc1	HT1080 IDH1KD tx inconclusive, TDP1 cell CPT 12µM, HT1080NT lethal inconclusive, DT40 TDP1 no CPT 13µM
Cc1ccccc1C(=O)Nc1nc2n(n1)C(c1ccccc1)CC(=O)N2 (configuration not stated)	TDP1 cell CPT inconclusive
Cc1cc(=O)[nH]c(NCc2ccccc2)n1	none
CC(C)c1ccc(/C=C2\SC(=S)N(CCC(=O)N3CCCCC3CCO)C2=O)cc1 (configuration not stated)	TDP1 cell CPT inconclusive, DT40 TDP1 no CPT 20.6µM
COC(=O)c1cc(=O)nc(NN=C2c3ccccc3-c3ccccc32)s1	HT1080 IDH1KD tx inconclusive, TDP1 cell CPT 23µM, HT1080NT lethal inconclusive, DT40 TDP1 no CPT inconclusive
CCOC(=O)/C=C/C(=O)Nc1cc(S(=O)(=O)Nc2ccc(OC)cc2)ccc1N1CCOCC1	TDP1 cell CPT 5.8µM, DT40 TDP1 no CPT 5.2µM
O=C(NCc1ccc(C(F)(F)F)cc1)C1CC(c2ccc(C(F)(F)F)cc2)=NO1 (configuration not stated)	HT1080 IDH1KD tx inconclusive, TDP1 cell CPT 23µM, KB-V1 cytotox inconclusive, DT40 TDP1 no CPT 13µM, KB-3-1 cytotox inconclusive
O=NN(CCCl)C(=O)NCC1=C[N+](=O)CC=C1	none
